Hits are enriched below; roughly 21% of the tested compounds scored in any of these assays.
CHX counter: counter-screen hit for Shiga toxin inhibitors, cycloheximide | cell reporter, cycloheximide protein synthesis inhibition counterscreen | max response, % | 12% of 300,000 active | AID 2314; in the data active means max response mostly above about 13%, no sharp cut-off; inactive means mostly below about 14%; further: read at 38.3 µM for the half of the compounds with a filed dose
Pf growth 48h: P. falciparum growth inhibition at 48 hours (one generation); P. falciparum luciferase growth in erythrocytes, 48 h; Potency, µM (series often up to 28.7 µM), usual class: inhibitors; 5.9% of 310,000 active; AID 504832; active means well fitted inhibition curve with a large enough effect; inconclusive means small, poorly fitted or top-dose-only effect, or another doubt; inactive means no such curve, though single readings can be large or run the other way
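Parasite viability was followed by luminescence of a genomically integrated firefly luciferase. Cultures held 0.1% parasitemia at 2% hematocrit (final), incubated under 5% CO2 at 37 C.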
Shiga inhibitor: blocks Shiga toxin action in Vero cells. Vero cells, Shiga toxin protein synthesis inhibition reporter. inhibition, % at 38.7 µM. 9.2% of 290,000 active. AID 2315; in the data active means inhibition mostly above about 28%, no sharp cut-off; inactive means mostly below about 43%
SARS PLpro yeast: SARS-CoV PLP inhibition in yeast. S. cerevisiae expressing SARS-CoV PLpro, growth rescue. Potency, µM (titrated, usually from 32.9 µM), most hits filed as activators. 0.19% of 330,000 active. AID 485353; further: nearly all actives have a fitted effect of over 55% in size
NS1 function inh: blocks influenza NS1 protein function; Potency, µM (highest dose often 46.1 µM); 0.4% of 270,000 active; further: actives are rising curves; nearly all actives have a fitted effect of over 50% in size
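Growth recovery, yeast-based: influenza A NS1 expressed in S. cerevisiae causes slow growth, and suppressors are detected by OD600. The parent strain without NS1 is used as positive control.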
Pf growth 96h: inhibits malaria parasite growth, 96 h; Potency, µM (highest dose often 28.7 µM), most hits filed as inhibitors; P. falciparum luciferase reporter growth, 96 h; 6.9% of 320,000 active; active means well fitted inhibition curve with a large enough effect; inconclusive means small, poorly fitted or top-dose-only effect, or another doubt; inactive means no such curve, though single readings can be large or run the other way
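Two parasite generations (96 h, 37 C, 5% CO2) of compound exposure in infected erythrocytes (0.05% parasitemia, 2% hematocrit). Luciferase-reporter P. falciparum; decreased luminescence indicates inhibited growth, aimed at apicoplast-acting delayed death.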
Each line names hits and unclear results; the compound was inactive in the other large screens. Unless noted, the call rests on the fitted dose curve.

CCOC(=O)C1CCN(Cc2cc(=O)oc3cc(C)ccc23)CC1	none
O=C(COC(=O)C1CC(=O)N(CCc2ccccc2)C1)c1ccc[nH]1 (stereo not given)	none (no result: CHX counter, Shiga inhibitor, NS1 function inh)
COc1cc(/C=C2/C(=N)N3OC(C)=CC3=NC2=O)ccc1OC(=O)c1ccco1	Pf growth 96h 13.1µM (no result: NS1 function inh)
CCC(CC)C(=O)NCCc1cc2ccc(C)cc2[nH]c1=O	none
CCc1ccc(NC(=O)C2CCCCC2C(=O)O)cc1 (stereo not given)	none
CCOC(=O)c1cccc(-[n+]2c(-c3ccccc3)cc(-c3ccccc3)cc2-c2ccccc2)c1	Pf growth 48h 1.9µM, Pf growth 96h 0.59µM (no result: CHX counter, Shiga inhibitor, NS1 function inh)
CCOc1ccc(C(=O)N/N=C/c2cc(Cl)ccc2[N+](=O)[O-])cc1	Pf growth 96h inconclusive
O=C(c1cccs1)N1CCC(N2CCN(c3ccccc3)CC2)CC1	Pf growth 96h 3.3µM
Cc1ccc(-c2ccccc2)n1-c1cccc(C(=O)O)c1	CHX counter 66, Shiga inhibitor 163
C=CCNC(=O)c1ccc2c(=O)n(CCCN3CCCC3=O)c(=S)[nH]c2c1	Pf growth 48h inconclusive (no result: NS1 function inh)
O=C(NCCCn1ccnc1)c1cc(C(=O)C2CC2)c[nH]1	none
CC1CCN(CCC(=O)N/N=C/c2ccc([N+](=O)[O-])cc2)CC1	none (no result: NS1 function inh)
O=C(NCc1ccc2c(c1)OCO2)c1c(F)c(F)c(F)c(F)c1F	none
NNC(=O)c1cccc(COc2cccc(Br)c2)c1	CHX counter 31.7, Shiga inhibitor 73.7
Cn1c(/C=C/c2ccc(Br)cc2)nc2ccccc2c1=O	CHX counter 30 (no result: Pf growth 48h)
COc1ccccc1C(=O)CN1C(=O)NC2(CCCc3ccccc32)C1=O (stereo not given)	none (no result: CHX counter, Pf growth 48h, Shiga inhibitor, NS1 function inh, Pf growth 96h)
COCCN1CN=C(Nc2nc(C)c3ccc(C)cc3n2)NC1	Pf growth 48h 2.08µM
O=C(Nc1cccc(NC(=O)C2C3CC4OC(=O)C2C4C3)c1)c1ccccc1 (stereo not given)	Pf growth 48h inconclusive
C/C=C/C=C/C(=O)Nc1nccs1	CHX counter 17, Pf growth 96h inconclusive
CCN(CC)CCNC(=O)c1cn(CC)c2cc(N3CCN(C(=O)c4ccco4)CC3)c(F)cc2c1=O	none
CCc1nnc(NC(=O)C2COc3ccccc3O2)s1 (stereo not given)	CHX counter 36 (no result: Pf growth 96h)
CCCCCC[N+](C)(C)CC/C=C1/c2ccccc2Sc2ccc(Cl)cc21	Pf growth 48h inconclusive, Pf growth 96h 2.1µM
COc1cccc(NC(=O)CCNS(=O)(=O)c2ccc3c(c2)CC(C)N3C(=O)C2CC2)c1 (stereo not given)	none
O=C(Nc1nc2ccccc2[nH]1)C1CCC1	CHX counter 42, Shiga inhibitor 108 (no result: NS1 function inh)
CN1CCN(C(=O)CCN2C(=O)/C(=C/c3ccc(F)cc3)SC2=S)CC1	Pf growth 48h inconclusive
CCCCOc1ccc(/C=N/Nc2cc(N3CCOCC3)nc(C)n2)cc1	NS1 function inh inconclusive
Cc1sc2c(c1C)CN(C(C)(C)C)CN2C(=O)c1ccccc1	CHX counter 38.4, Shiga inhibitor 91.0 (no result: Pf growth 48h)
Oc1c(Br)cc(Br)cc1CN(Cc1cc(Br)cc(Br)c1O)C1CCCCC1	none (no result: CHX counter, Pf growth 48h, Shiga inhibitor, SARS PLpro yeast, Pf growth 96h)
COc1ccc(-c2coc3cc(OC)cc(O)c3c2=O)cc1	CHX counter 51.9, Shiga inhibitor 50.7
